Screen size: about 220,000 compounds; about 910 (0.41%) were called active.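 Rule for the calls: active = primary inhibition above the hit cutoff, then over 50% inhibition at one or more dose response concentrations (cut at about 23% in these data, passing the limit was not always enough); inconclusive = conflicting primary data, or primary hits not chosen for dose response; inactive = low primary inhibition, or under 50% at every dose.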 The entries come from a sample that favours actives as a whole. Potency and affinity values are given separately.
target: Aminopeptidase N (Plasmodium falciparum (isolate 3D7)) (UniProt O96935); experiment: P. falciparum M1AAP inhibitors, biochemical, fluorogenic H-Leu-NHMec substrate, 1536-well (AID 1445); conditions: recombinant M1AAP, H-Leu-NHMec fluorogenic kinetic assay; at 30 µM, active compounds read high unless noted;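 note: plate controls were DMSO full reaction for no effect and no enzyme background for full effect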
Sequence (O96935 whole entry, looked up): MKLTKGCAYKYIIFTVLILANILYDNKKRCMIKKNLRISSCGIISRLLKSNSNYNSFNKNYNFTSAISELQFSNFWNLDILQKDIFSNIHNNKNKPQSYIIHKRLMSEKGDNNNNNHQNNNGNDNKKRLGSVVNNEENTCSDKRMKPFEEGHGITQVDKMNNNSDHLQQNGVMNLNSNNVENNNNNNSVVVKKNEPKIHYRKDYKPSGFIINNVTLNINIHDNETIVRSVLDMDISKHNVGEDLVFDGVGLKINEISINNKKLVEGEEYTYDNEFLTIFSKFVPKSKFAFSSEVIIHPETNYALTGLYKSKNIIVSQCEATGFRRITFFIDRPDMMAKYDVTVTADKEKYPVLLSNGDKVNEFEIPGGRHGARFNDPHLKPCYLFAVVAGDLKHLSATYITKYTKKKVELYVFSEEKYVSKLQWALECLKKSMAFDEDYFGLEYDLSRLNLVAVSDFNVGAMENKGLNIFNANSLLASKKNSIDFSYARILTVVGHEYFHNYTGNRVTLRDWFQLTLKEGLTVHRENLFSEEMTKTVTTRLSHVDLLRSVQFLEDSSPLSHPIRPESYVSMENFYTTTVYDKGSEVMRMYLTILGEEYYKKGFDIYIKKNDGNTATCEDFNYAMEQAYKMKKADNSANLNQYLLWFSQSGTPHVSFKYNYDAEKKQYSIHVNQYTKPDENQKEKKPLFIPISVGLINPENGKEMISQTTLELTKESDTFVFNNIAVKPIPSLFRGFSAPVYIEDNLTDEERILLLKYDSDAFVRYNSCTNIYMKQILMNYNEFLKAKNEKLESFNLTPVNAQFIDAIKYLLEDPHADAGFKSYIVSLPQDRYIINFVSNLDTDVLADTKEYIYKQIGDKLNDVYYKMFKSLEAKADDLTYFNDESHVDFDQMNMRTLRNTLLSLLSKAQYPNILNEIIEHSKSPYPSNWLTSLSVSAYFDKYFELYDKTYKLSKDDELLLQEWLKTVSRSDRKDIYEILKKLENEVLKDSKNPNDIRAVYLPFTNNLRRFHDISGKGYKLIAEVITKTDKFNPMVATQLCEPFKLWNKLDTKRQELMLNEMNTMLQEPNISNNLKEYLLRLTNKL

| SMILES | inhibition |
| --- | --- |
| Cc1cccc(N2C(=O)CCC2=O)n1 | -1.56% (inactive) |
| COc1cc(C(=S)N2CCOCC2)cc(OC)c1OC(=O)Cc1ccc(F)cc1 | 7.01% (inactive) |
| C=CCN(C#N)c1nc(OC)nc(N2CCCC2)n1 | -0.65% (inactive) |
| N#Cc1cc(C(=O)c2cc(F)ccc2O)cn(Cc2ccccc2)c1=O | 7.68% (inactive) |
| CC(=O)c1ccc(Sc2ccccc2N)c([N+](=O)[O-])c1 | 0.73% (inactive) |
| CCOc1ccc(C(Nc2cccnc2)c2cc(Cl)c3cccnc3c2O)cc1 (stereo unspecified) | -6.83% (inactive) |
| COc1ccc(/C=C/C(=O)NC(=S)Nc2ccc(S(N)(=O)=O)cc2)cc1 | 9.42% (inactive) |
| COc1ccc(S(=O)(=O)NCCC(C)C)cc1OC | -0.02% (inactive) |
| Cc1ccc(C(C(=O)NCc2ccco2)N(Cc2ccco2)C(=O)CNC(=O)c2ccco2)cc1 (stereo unspecified) | 19.3% (inactive) |
| Nc1nonc1-c1nc2ccccc2n1CC(=O)O | 11.2% (inactive) |
| COc1ccccc1NC(=O)C(C)NS(=O)(=O)c1ccc(Cl)cc1 (stereo unspecified) | 0.77% (inactive) |
| CCCNC(=O)c1ccc2c(=O)n3c(-c4ccc(C)cc4)csc3nc2c1 | 10% (inactive) |
| N#Cc1c(N)sc2c1CCCCCC2 | 7.78% (inactive) |
| COC(=O)c1ccc(C)c(NS(=O)(=O)c2ccc3c(c2)OCCO3)c1 | 9.88% (inactive) |
| Cc1cc2cc(C(c3nnnn3Cc3ccco3)N3CCc4ccccc4C3)c(=O)[nH]c2cc1C (stereo unspecified) | 14% (inactive) |
| O=C(NN1C(=O)c2ccccc2NC1c1ccco1)c1ccc([N+](=O)[O-])cc1 (stereo unspecified) | 8.9% (inactive) |
| O=S(=O)(Nc1cccnc1)c1ccc(Cl)cc1 | 1.51% (inactive) |
| COc1ccccc1C(=O)Oc1cc(N)n(S(=O)(=O)c2ccccc2)n1 | 11.1% (inactive) |
| O=C(NCc1cccs1)c1nc2c(nnn2Cc2ccc(F)cc2)c(=O)[nH]1 | 2.78% (inactive) |
| Cc1cc(C)cc(NC(=O)C(OC(=O)c2cccs2)c2ccccc2)c1 (stereo unspecified) | 3.45% (inactive) |
| COC(=O)N1CCCc2cc(C)ccc21 | -4.46% (inactive) |

| SMILES | inhibition |
| --- | --- |
| CCOc1ccccc1CN1CCN(Cc2[nH]c3ccccc3c2C)CC1CCO (stereo unspecified) | -0.18% (inactive) |
| Cc1ccc(C(=O)Nc2ccccc2C(=O)N2CCCCCC2)cc1 | 4.87% (inactive) |
| Cc1nc2ccc(Cl)cc2nc1C | 5.55% (inactive) |
| O=C(CSc1ccc(-c2ccc(F)cc2)nn1)NCCc1ccccc1 | -0.33% (inactive) |
| O=C(Nc1ccc(C(F)(F)F)cc1)c1ccccc1Br | -2.21% (inactive) |
| CCCNC(=O)NCCc1c(C)[nH]c2ccccc12 | 23.5% (active) |
| O=C(N[C@@H](Cc1ccc(O)cc1)C(=O)O)C(c1ccccc1)c1ccccc1 | 1.32% (inactive) |
| Cc1cc(NC(=O)CSc2nnc(-c3ccncc3)n2-c2ccccc2)no1 | 10.6% (inactive) |
| CCCCn1c(NS(=O)(=O)c2ccccc2)c(S(=O)(=O)c2ccc(C)cc2)c2nc3ccccc3nc21 | -1.2% (inactive) |
| O=c1c2cc(NC(=S)NC3CC3)ccc2nc2n1CCCCC2 | -0.67% (inactive) |
| CCOc1ccc(-c2nnc3ccc(SCC(=O)Nc4nc5ccccc5s4)nn23)cc1 | -0.15% (inactive) |
| O=C(NN1C(=O)/C(=C\c2ccc(O)c([N+](=O)[O-])c2)SC1=S)c1ccccc1Cl | 19.8% (inactive) |
| O=C(N/N=C/c1ccco1)c1ccn[nH]1 | 7.66% (inactive) |
| CC(C)Cc1nc2oc3c(=O)[nH]cnc3c2c2c1CCCC2 | -0.28% (inactive) |
| COc1ccc(C)cc1-n1nnnc1SC/C(O)=C(\C#N)c1nc2ccccc2[nH]1 | -0.98% (inactive) |
| CN1c2ccsc2C(O)=C(C(=S)Nc2ccccc2)S1(=O)=O | 7.91% (inactive) |
| O=C1NCCCC1C(=O)N/N=C/c1ccccc1O (stereo unspecified) | 9.72% (inactive) |
| Cn1ncc2cc(NC(N)=S)ccc21 | 5.67% (inactive) |
| CCc1nnc(NC(=O)CSc2nnc(-c3ccco3)o2)s1 | -0.37% (inactive) |
| NC(=NCCc1c[nH]c2ccccc12)NC(=O)c1ccc(Cl)cc1 | 2.62% (inactive) |
| O=C(NCCn1ccc2ccccc21)c1ccc(S(=O)(=O)N2CCOCC2)cc1 | 8.48% (inactive) |

| SMILES | inhibition |
| --- | --- |
| CC(/C=C/c1ccccc1)=N\NC(=O)c1cc(C)nc2ccccc12 | 7.74% (inactive) |
| Cc1cc(SCC(=O)N2CCC(c3noc4ccc(F)cc34)CC2)nc2ccccc12 | 7.53% (inactive) |
| C=CCn1c(=O)c2c(nc3n2CC(C)CN3c2cccc(OC)c2)n(C)c1=O (stereo unspecified) | 26.4% (active) |
| O=c1c2ccccc2nc(COc2ccccc2)n1/N=C/c1ccc(O)cc1O | 19.8% (inactive) |
| Cc1cc(NC(=O)c2ccc(N3CCCC3)c([N+](=O)[O-])c2)no1 | -2.39% (inactive) |
| CN(C)c1ccc(/C=N/NC(=O)c2cccc(N3CCCC3=O)c2)cc1 | 4.11% (inactive) |
| CCCn1c(CNc2ccccc2O)nc2ccccc21 | 0.88% (inactive) |
| COc1cc(CCC(=O)OCC(=O)Nc2c(C)cccc2C(C)C)cc(OC)c1OC | -0.28% (inactive) |
| N#Cc1cn(CC(=O)N2CCCc3ccccc32)c2ccccc12 | 9.27% (inactive) |
| C/C(=N/NC(=O)CCc1c(C)n[nH]c1C)c1cccc([N+](=O)[O-])c1 | 0.36% (inactive) |
| O=[N+]([O-])c1cccc(-c2ccc(/C=N/NC(=S)Nc3ccccc3)o2)c1 | 2.03% (inactive) |
| C/C(CC(=O)N1CCCC1)=N\NC(=O)c1cc2ccccc2cc1O | 10.8% (inactive) |
| CCOC(=O)c1cccc(Nc2ncnc3ccccc23)c1 | 6.34% (inactive) |
| CC(=O)Nc1ccc(S(=O)(=O)Oc2ccc(/C=N/N=C3/NC(=O)C(CC(=O)O)S3)cc2)cc1 (stereo unspecified) | 10.6% (inactive) |
| CC(C)C(=O)N1CCC(CN=Cc2c(O)n(C3CCCCC3)c(=O)n(C3CCCCC3)c2=O)CC1 | 27% (active) |
| CCN1C(=O)/C(=C2\SC(=S)N(CCCOC)C2=O)c2ccccc21 | 0.63% (inactive) |
| CCC(=O)N(C)CCc1cc2c(c(OC)c1/C=N/NC(=O)c1ccccc1O)OCO2 | -6.1% (inactive) |
| COc1ccc(S(=O)(=O)Nc2nncs2)cc1 | -0.42% (inactive) |
| CCOC(=O)C1(C(F)(F)F)N=C(C(F)(F)F)Nc2cc(C)c(C)cc21 (stereo unspecified) | 1.48% (inactive) |
